Reference: PubChem BioAssay (NCI)
About 83,000 compounds went through this panel and 20% of them were active in at least one assay; those are over-represented in the sample as a whole.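 Single-concentration screen, 48 h exposure, 96-well plates. Endpoint: percent growth. Below 10 = active.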 Unmarked numbers belong to inactive results. Calls of active or inactive are those of the source.

Legend:
Assay in all cases: NCI-60 one-dose screen, 48 h (100 = growth as untreated, 0 = no growth, -100 = all killed)
Details in all cases: 10 µM unless noted
SR leukemia = tested on: SR leukemia
RPMI-8226 leukemia = tested on: RPMI-8226 leukemia
OVCAR-8 ovarian = tested on: OVCAR-8 ovarian
OVCAR-5 ovarian = tested on: OVCAR-5 ovarian
OVCAR-4 ovarian = tested on: OVCAR-4 ovarian
SK-OV-3 ovarian = tested on: SK-OV-3 ovarian
IGROV1 ovarian = tested on: IGROV1 ovarian
OVCAR-3 ovarian = tested on: OVCAR-3 ovarian
HS 578T breast = tested on: HS 578T breast
T-47D breast = tested on: T-47D breast
BT-549 breast = tested on: BT-549 breast
MDA-MB-435 melanoma = tested on: MDA-MB-435 melanoma
SW-620 colon = tested on: SW-620 colon
MCF7 breast = tested on: MCF7 breast
HCT-116 colon = tested on: HCT-116 colon
HCC-2998 colon = tested on: HCC-2998 colon
KM12 colon = tested on: KM12 colon
NCI/ADR-RES ovarian = tested on: NCI/ADR-RES ovarian

SMILES	growth (SR leukemia)	growth (RPMI-8226 leukemia)	growth (OVCAR-8 ovarian)	growth (OVCAR-5 ovarian)	growth (OVCAR-4 ovarian)	growth (SK-OV-3 ovarian)	growth (IGROV1 ovarian)	growth (OVCAR-3 ovarian)	growth (HS 578T breast)	growth (T-47D breast)	growth (BT-549 breast) [%]	growth (MDA-MB-435 melanoma)	growth (SW-620 colon)	growth (MCF7 breast)	growth (HCT-116 colon)	growth (HCC-2998 colon)	growth (KM12 colon)	growth (NCI/ADR-RES ovarian)
COc1cc(Nc2cc(C)nc(N3CCN(c4ccnc5cc(Cl)ccc45)CC3)n2)cc(OC)c1	-4.09% (active)	-13.5% (active)	12.7%	24.8%	34.5%	15.4%	-22.9% (active)	6.15% (active)	18.2%	8.17% (active)	41.8	-2.88% (active)	15.9%	5.32% (active)	2.14% (active)	7.77% (active)	3.72% (active)	
COc1ccc(C2Nc3c(c(C(C)(C)C)nn3-c3ccccc3)C(=O)CS2)cc1 (configuration not stated)	87%	82.7%	98.4%	108%	114%	106%	84.3%	101%	118%	96.5%		106%	107%	92.9%	97.7%		98.2%	94.8%
O=C(Cn1cccc(Nc2ccccc2)c1=O)Nc1ccccc1	104%	100%	102%	90.1%	102%	104%	119%	115%	102%	93.9%	106	97.3%	102%	96.1%	98.6%	109%	110%	
Cc1ccc(-c2onc3c(=O)[nH]nc(-c4ccccc4)c23)cc1	28%	17.9%	36.7%	62.3%	67.3%	14.9%	52.4%	7.2% (active)		37.1%	40.5	-34.6% (active)	34.7%	24%	25.8%	60.5%	29.3%	25.2%
O=C(/C=C/c1cc(CN2CCOCC2)c(O)c2ncccc12)c1cc(CN2CCOCC2)c(O)c2ncccc12	8.01% (active)	6.02% (active)	15.2%	28.3%	30.3%	-21.8% (active)	15.4%	23.6%	27.1%	7.07% (active)		21%	18.7%	10%	21.7%	37.2%	21.7%	21.4%
CN1CCN(c2ccc(Nc3c4ccccc4nc4ccccc34)cc2)CC1	103%	121%	100%	102%	103%	112%	111%	110%	117%	102%	112	110%	106%	99.1%	104%	113%	105%	
FC(F)(F)c1nc2c(NCc3ccc(-c4ccccc4)cc3)cccc2[nH]1	7.78% (active)	45%	77.2%	96.1%	88.9%	89.1%	85.8%	64.9%	71.7%		91.2	93.5%	75.3%	87%	74.1%	107%	80.5%	81%
COc1ccc(C2CC(c3ccc4ccccc4c3)=NN2/C=C2\SC(=S)N(NC(=O)Cc3ccccc3Nc3c(Cl)cccc3Cl)C2=O)cc1 (configuration not stated)	20.8%	-10.1% (active)	34.6%	56.8%	70%	41.9%	33.1%	2.15% (active)	13.3%	19.2%		-49.8% (active)	22.6%	22.5%	18.6%	31.2%	16%	9.39% (active)
COc1ccc(-c2cc(=O)c3c(OC)c4ccoc4cc3o2)cc1	82.4%	102%	99.2%	93.6%	109%	112%	113%	106%	120%	87.2%		89.6%	93.2%	98%	98%		100%	96.2%
NC(=O)c1cc(Cl)ccc1NC(=O)/C=C/c1ccccc1	-34.1% (active)	12.8%	51.2%	54.6%	40.7%	3.73% (active)	88.6%	-30.3% (active)	7.85% (active)	14.9%		-13.3% (active)	26.1%	10.9%	29.2%	60.1%	9.48% (active)	10.8%
Cc1cc(Nc2ccc(C)c(Cl)c2)n2nc(C(F)(F)F)nc2n1	60.6%	51.6%	30.8%	55.4%	-62.7% (active)	-50.5% (active)	15.1%	15.2%	28.7%	-0.705% (active)	69.6	34.5%	40.6%	77.9%	18.5%	74.5%	62%	
O=C(Nc1cccc2[nH]c(C(F)(F)F)nc12)c1ccc(-n2cnnn2)cc1	79.5%	48.7%	89.4%	123%	90.5%	104%	95.5%	76.2%	108%		63	105%	104%	96.2%	96%	116%	72.7%	107%
CCCCN1CCCn2c1nc1c2c(=O)n(CCC)c(=O)n1CCC	67.1%	110%	102%	105%	101%	101%	110%	94.8%	96.4%	101%		102%	96%	100%	98.3%	104%	100%	99.8%
C=C1c2nc3ccccc3n2C=C(c2ccc(OC)cc2)N1Cc1ccccc1	47.3%	39.4%	88.3%	101%	80.1%	107%	96.7%	85.4%	116%	59.9%		95.1%	88.7%	86.3%	73.7%	82.1%	98.5%	77.4%
O=C(Cc1ccc(/C=C/C(=O)c2ncc[nH]2)cc1)Nc1ccccc1	1.14% (active)	-0.0972% (active)	22.1%	78.5%	68.2%	75.9%	63.5%	17.7%	80.7%	39.9%		57.3%	14.2%	9.95% (active)	44.2%	90.4%	12.8%	31.1%
Cc1cc(N2CCN(c3ccnc4cc(Cl)ccc34)CC2)nc(NC2CCCCC2)n1	-24% (active)	-37.5% (active)	60.3%	66.8%	33.2%	56.3%	18.6%	38.2%	57.9%	7.8% (active)	51.9	-6.47% (active)	14.9%	12.8%	3.19% (active)	18.2%	30.1%	
NC(=NCCCC1(c2ccccc2)CCCC1)Nc1ccc(Cl)cc1	-39.7% (active)	-24.2% (active)	60.4%	59.8%	41.3%	89%	38.9%	60.8%	65.4%	3.02% (active)		10.9%	-32.9% (active)	12.4%	0.509% (active)		15.2%	67.1%
COc1cc2c(cc1O)CC[C@@H]1[C@@H]2CC[C@]2(C)[C@@H](OCCCN(C)C)CC[C@@H]12	-36.2% (active)	-32.9% (active)	-34.2% (active)	2.83% (active)	-15% (active)	-59.1% (active)	-35.2% (active)	-55.5% (active)	-38.2% (active)	-48.9% (active)		-61.8% (active)	-43.1% (active)	-68.9% (active)	-71% (active)		-48.5% (active)	-23.4% (active)
